# Test system: HeLa
# Assay: percent cells in G2/M phase; higher = more G2/M arrest
# Settings: 10 µM; 20 h; hit class: G1-phase inhibitor
# Protocol: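 HTS of 79,827 drug-like compounds at 10 uM. HeLa cells in 384-well plates were treated for 20 h, fixed, stained with Vybrant DyeCycle Green and scanned on an Acumen eX3 cytometer to give per-well cell cycle profiles (% cells in each phase). The plate Z' was 0.51. Only hits are listed: G1 hits >4 SD and S hits >5 SD from the mean.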
row,Compound,percent cells in G2/M phase [%]
1,C[C@@H]1C[C@@H]([C@H](O)CC2CC(=O)NC(=O)C2)C(=O)[C@@H](C)C1 [Cycloheximide],11.8
2,CNc1ccc2oc(C[C@H]3O[C@@]4(CC[C@H]3C)O[C@H]([C@H](C)C(=O)c3ccc[nH]3)[C@H](C)C[C@H]4C)nc2c1C(=O)O,5.98
3,O=[N+]([O-])c1ccc(NCCO)c2ncccc12,23.7
4,C/C(=C\c1ccc(Cl)cc1)[N+](=O)[O-],2.17
5,C[C@@]12C(=O)OC(=O)[C@]1(C)[C@H]1CC[C@@H]2O1,12
6,C/C=C(/C)C(=O)O[C@H]1C(C)=C2[C@H]([C@@H]1OC(=O)CCCCCCC)[C@@](C)(OC(C)=O)C[C@H](OC(=O)CCC)[C@@]1(O)[C@H]2OC(=O)[C@@]1(C)O,9.52
7,CC(C)(C)c1cc(C=C(C#N)C#N)cc(C(C)(C)C)c1O,12.3
8,C[C@@H]1O[C@@H](O[C@H]2C[C@@H](O)[C@]3(CO)[C@H]4[C@H](O)C[C@]5(C)[C@@H](C6=CC(=O)OC6)CC[C@]5(O)[C@@H]4CC[C@]3(O)C2)[C@H](O)[C@H](O)[C@H]1O,12.2
9,CNC1CC2OC(C)(C1OC)n1c3ccccc3c3c4c(c5c6ccccc6n2c5c31)C(=O)NC4 (centres undefined),3.24

# Source: the supplement of paper PMC4237247
